Activity calls are given as the source filed them.
How the values were obtained:
[1] = compound effects on lung adenocarcinoma cell viability – A549, calcein-AM fluorescence, 48 h, basal, profiling panel (AID 1162); details: higher = more signal
[2] = compound effects on differentiated 3T3-L1 adipocyte viability – cell-based, 3T3-L1 adipocytes, calcein-AM fluorescence, 48 h, basal, profiling panel (AID 1163); details: 3T3-L1 adipocytes viability, higher = more signal
[3] = compound effects on hepatocellular carcinoma cell viability – HepG2, calcein-AM fluorescence, 48 h, basal, profiling panel (AID 1164); details: higher = more signal
[4] = compound effects on multiple myeloma cell viability – MM1S, calcein-AM fluorescence, 48 h, basal, profiling panel (AID 1165); details: higher = more signal;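 further: viability of MM1S multiple myeloma cells under basal unstimulated conditions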
[5] = calcein-AM signal in unstimulated myeloma cells – cell-based, calcein-AM fluorescence, 48 h, PK04 Diversity Set, profiling panel (AID 1166); details: RPMI8226 myeloma viability, higher = more signal;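 further: cells grown under basal conditions without added stimulus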
[6] = JC-1 mitochondrial signal, unstimulated HepG2 cells – cell-based, JC-1 fluorescence, 24 h, 100 nL compound, profiling panel (AID 1167); details: HepG2 mitochondrial potential, higher = more signal
[7] = JC-1 mitochondrial signal, unstimulated adipocytes – cell-based, JC-1 fluorescence, 3T3-L1 adipocytes, 24 h, 100 nL compound, profiling panel (AID 1168); details: JC-1 mitochondrial fluorescence, higher = more signal, called active from +8 up or from −8 down
[8] = JC-1 mitochondrial signal, unstimulated myeloma cells – cell-based, JC-1 fluorescence, RPMI8226, 24 h, 100 nL compound, profiling panel (AID 1169); details: JC-1 mitochondrial potential fluorescence, higher = more signal
[9] = JC-1 mitochondrial signal, unstimulated MM1S myeloma – cell-based, JC-1 fluorescence, 24 h, 100 nL compound, profiling panel (AID 1170); details: MM1S mitochondrial potential, higher = more signal
[10] = resazurin metabolic signal in A549 cells – cell-based, resazurin fluorescence, 24 h, PK04 Diversity Set, profiling panel (AID 1171); details: A549 viability, higher = more signal, called active from +8 up or from −8 down
Further: test concentration not given here.

| SMILES | z-score [1] | z-score [2] | z-score [3] | z-score [4] | z-score [5] | z-score [6] | z-score [7] | z-score [8] | z-score [9] | z-score [10] |
| --- | --- | --- | --- | --- | --- | --- | --- | --- | --- | --- |
| CC(C)=CCCC(C)=CCON=C1C[C@@H](O)[C@@H](O)[C@@H]2[C@@H]3C(=O)N(C[C@@H]4CCCO4)C(=O)[C@@H]3CC[C@@H]12 | 0.113 | -0.833 | -0.315 | 0.182 | -0.0114 | -1.31 | 0.729 (inactive) | -0.495 | -0.761 | 0.0805 (inactive) |
| Cc1ccc(S(=O)(=O)N[C@@H]2COC(=O)[C@H](C)COC(=O)CC=C[C@H]2C)cc1 | 0.449 | 0.518 | 0.53 | 0.228 | 0.274 | 0.539 | -0.0933 (inactive) | 1.06 | 0.34 | 0.317 (inactive) |
| CC(CCN1CCc2nc(-c3ccccc3)c(-c3ccccc3)cc2C1)=NOC(C)CN1CCCCc2nc(C)c(C)cc21 (stereo not given) | 0.646 | 0.659 | 0.797 | -1.82 | -0.19 | 4.98 | -1.28 (inactive) | 0.303 | 0.108 | 0.935 (inactive) |
| C#CCCCON=C1C[C@@H](O)[C@@H](O)[C@@H]2[C@@H]3C(=O)N(Cc4ccccc4)C(=O)[C@@H]3CC[C@H]12 | 0.416 | 0.798 | -0.969 | 0.772 | 0.477 | 0.843 | 0.381 (inactive) | 0.379 | -0.901 | 0.97 (inactive) |
| CC(C)NC(=O)[C@@H]1c2ccccc2C(=O)N(CC23CC4CC(CC(C4)C2)C3)[C@H]1c1ccc(CO)cc1 | 1.39 | 0.885 | 1.29 | -0.0705 | 0.301 | 1.83 | -0.459 (inactive) | 0.433 | -0.624 | 1.18 (inactive) |
| O=C1[C@H]2[C@H]3[C@H](O)[C@H](O)CC(=NOC[C@@H](O)COCc4ccco4)[C@H]3CC[C@H]2C(=O)N1c1cccc(Oc2ccccc2)c1 | 1.26 | 0.01 | -0.463 | 0.511 | 0.977 | 0.526 | 0.994 (inactive) | 0.682 | -1.2 | 0.26 (inactive) |
| CC(C)(C)N1C(=O)[C@H]2[C@H]3[C@H](O)[C@H](O)CC(=NO[C@@H]4O[C@H](CO)[C@@H](O)[C@H](O)[C@H]4O)[C@@H]3CC[C@H]2C1=O | -0.504 | 0.346 | 0.302 | -0.739 | -0.666 | -2.11 | -0.404 (inactive) | -0.018 | -1.03 | -0.461 (inactive) |
| CCOC(=O)NN=C1C[C@@H](O)[C@@H](O)[C@@H]2[C@@H]3C(=O)N(C[C@@H]4CCCO4)C(=O)[C@@H]3CC[C@@H]12 | 0.0693 | -0.637 | 0.473 | 0.157 | 0.549 | 1.06 | 0.491 (inactive) | 0.248 | -0.895 | -0.175 (inactive) |
| COc1ccc([Si](C)(C)[C@H]2[C@H](CC(=O)N3CCC[C@H]3CO)O[C@@]3(C(=O)N(Cc4cccc(N5C(=O)COc6ccccc65)c4)c4ccccc43)[C@@H]2C)cc1 | 0.819 | 0.198 | 1.01 | -2.42 | -4.37 | 4.27 | 1.86 (inactive) | -0.938 | 0.741 | -0.343 (inactive) |
| CC(C)CON=C1C[C@@H](O)[C@@H](O)[C@@H]2[C@@H]3C(=O)N([C@@H](C)c4ccccc4)C(=O)[C@@H]3CC[C@H]12 | 0.58 | -0.297 | -0.0223 | 0.844 | 0.933 | 0.658 | 0.341 (inactive) | 0.53 | -1.32 | -0.511 (inactive) |
| Cc1ccc(S[C@]2(C(=O)NCC(F)(F)F)CC(=O)N(Cc3ccccc3Cl)[C@@H]2c2ccc(CO)cc2I)cc1 | -1.08 | -0.798 | 0.995 | -2.24 | -2.67 | 0.627 | -0.541 (inactive) | -0.566 | -1.18 | 0.318 (inactive) |
| CC(C)C[C@@H]1NC(=O)[C@H]2C[C@@H](C(=O)O)[C@@H](c3ccc(O)cc3)N2C1=O | 0.48 | 0.0559 | 0.111 | -2.7 | 0.25 | 1.27 | -0.0304 (inactive) | 0.433 | -0.0341 | -0.0496 (inactive) |
| O=C1C2C=CC(C(O)c3ccc([N+](=O)[O-])cc3)N(Nc3ccc([N+](=O)[O-])cc3)C2C(=O)N1c1ccccc1 (stereo not given) | -0.682 | -1.1 | 0.0069 | -0.0432 | -1.81 | -2.27 | -2.73 (inactive) | -1.01 | -1.48 | -0.402 (inactive) |
| O=C1[C@H]2[C@H]3[C@H](O)[C@H](O)CC(=NOCc4ccccc4)[C@H]3CC[C@H]2C(=O)N1C[C@@H]1CCCO1 | 0.0598 | -0.247 | -0.85 | -0.306 | 0.422 | -0.528 | -1.13 (inactive) | -0.669 | -0.153 | 0.469 (inactive) |

Reference: PubChem BioAssay
